# Assay results from PubChem BioAssay (EPA / NIEHS).
# Activity calls are given as the source filed them. How the source made its calls: active means hit-call score of the fitted dose curve at least 0.9, where 1 is the maximum; inactive means score below 0.9.
# Tests used:
# Settings in all cases: mRNA level, 48 h; actives raise or lower the signal
# [1] = read-out: BCL2L11 (gene 10018); assay: LTEA_HepaRG_BCL2L11: Life Technologies and Expression Analysis (LTEA) Assay for Bcl-2 (BCL2L11) gene using HepaRG (AID 2283473)
# In short: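 Human hepatic HepaRG cultures are treated 48 h with test chemicals (maximum 100 uM, 0.5% DMSO vehicle). Expression of BCL2L11 is measured by qRT-PCR against ACTB, GAPDH and POLR2A, with activity in either direction scored relative to vehicle.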
# [2] = read-out: Apolipoprotein A-V (APOA5) gene, APOA5 (gene 116519); assay: LTEA_HepaRG_APOA5: Life Technologies and Expression Analysis (LTEA) Assay for Apolipoprotein A-V (APOA5) gene using HepaRG (AID 2283474)
# In short: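 Concentration-response of APOA5 expression in HepaRG: eight half-log doses to 100 uM, 48 h, qRT-PCR normalized to ACTB/GAPDH/POLR2A, bidirectional fitting with 0.5% DMSO as baseline.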
# [3] = read-out: Apoptosis regulator Bcl-2 (Homo sapiens) (UniProt P10415); assay: LTEA_HepaRG_BCL2: Life Technologies and Expression Analysis (LTEA) Assay for Bcl-2 gene using HepaRG (AID 2283475)
# In short: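 qRT-PCR of BCL2 transcript, normalized to three housekeeping genes (ACTB, GAPDH, POLR2A), after 48 h chemical exposure of HepaRG cells; concentrations top 100 uM with half-log dilutions, 0.5% DMSO vehicle, duplicates; changes up or down fitted relative to vehicle.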
# [4] = read-out: Bcl-2 (BID) gene, BID (gene 637); assay: LTEA_HepaRG_BID: Life Technologies and Expression Analysis (LTEA) Assay for Bcl-2 (BID) gene using HepaRG (AID 2283476)
# In short: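 Duplicate 48 h treatments of HepaRG cells in serum-free induction medium spanned 100 uM downward in half-log steps, 0.5% DMSO. Transcript change quantified by qRT-PCR against three housekeeping genes, fitted up or down versus DMSO.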
# [5] = read-out: Caspase-3 (Homo sapiens) (UniProt P42574); assay: LTEA_HepaRG_CASP3: Life Technologies and Expression Analysis (LTEA) Assay for cysteine-aspartic acid protease (CASP3) using HepaRG (AID 2283477)
# In short: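 Transcript-level assay: CASP3 mRNA in human HepaRG after 48 h treatment, eight half-log concentrations from 100 uM in 0.5% DMSO, quantified by qRT-PCR.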
# [6] = read-out: Cytochrome P450 (CYP24A1), CYP24A1 (gene 1591); assay: LTEA_HepaRG_CYP24A1: Life Technologies and Expression Analysis (LTEA) Assay for Cytochrome P450 (CYP24A1) using HepaRG (AID 2283478)
# In short: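 Gene expression of CYP24A1 by TaqMan qRT-PCR in HepaRG after 48 h treatment, highest concentration 100 uM; activity fitted in both directions relative to DMSO vehicle.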
# [7] = read-out: cysteine-aspartic acid protease (CASP8), CASP8 (gene 841); assay: LTEA_HepaRG_CASP8: Life Technologies and Expression Analysis (LTEA) Assay for cysteine-aspartic acid protease (CASP8) using HepaRG (AID 2283480)
# In short: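 CASP8 transcript measured by TaqMan qRT-PCR with ACTB/GAPDH/POLR2A normalization, after 48 h chemical exposure of HepaRG cells in serum-free induction medium. Eight concentrations, top 100 uM, half-log steps, 0.5% DMSO vehicle; fits in both directions versus DMSO.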
# [8] = read-out: Cytochrome P450 (CYP2B6), CYP2B6 (gene 1555); assay: LTEA_HepaRG_CYP2B6: Life Technologies and Expression Analysis (LTEA) Assay for Cytochrome P450 (CYP2B6) using HepaRG (AID 2283481)
# In short: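 Human HepaRG, 48 h dosing, 0.5% DMSO vehicle, top dose 100 uM. CYP2B6 transcript by qRT-PCR, housekeeping-normalized, bidirectional curve fit.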
# [9] = read-out: Cytochrome P450 2C19 (Homo sapiens) (UniProt P33261); assay: LTEA_HepaRG_CYP2C19: Life Technologies and Expression Analysis (LTEA) Assay for CYP2C19 using HepaRG (AID 2283482)
# In short: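 Endpoint: CYP2C19 mRNA change, bidirectional fit vs 0.5% DMSO. Cells: HepaRG, 48 h exposure, eight-point series topping at 100 uM. Quantitation: qRT-PCR normalized to ACTB, GAPDH, POLR2A.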
# [10] = read-out: CYP2C8 (gene 1558); assay: LTEA_HepaRG_CYP2C8: Life Technologies and Expression Analysis (LTEA) Assay for CYP2C8 using HepaRG (AID 2283483)
# In short: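 CYP2C8 expression measured by TaqMan qRT-PCR and normalized to three housekeeping genes. HepaRG cultures were treated for 48 h with an eight-point half-log series topping at 100 uM, vehicle 0.5% DMSO, duplicates; fitted both directions against DMSO.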
# [11] = read-out: CYP2C9 (gene 1559); assay: LTEA_HepaRG_CYP2C9: Life Technologies and Expression Analysis (LTEA) Assay for CYP2C9 using HepaRG (AID 2283484)
# In short: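 CYP2C9 transcript level, quantified by TaqMan qRT-PCR against three housekeeping genes, was fitted bidirectionally relative to 0.5% DMSO. HepaRG cultures were treated 48 h, in duplicate, at eight half-log concentrations topping at 100 uM.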
# [12] = read-out: CYP2E1 (gene 1571); assay: LTEA_HepaRG_CYP2E1: Life Technologies and Expression Analysis (LTEA) Assay for CYP2E1 using HepaRG (AID 2283485)
# In short: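 CYP2E1 transcript measured by Fluidigm qRT-PCR against three housekeeping genes in human HepaRG cells treated 48 h (top 100 uM, half-log steps, 0.5% DMSO vehicle). Gain or loss fitted relative to DMSO baseline.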
# [13] = read-out: CYP4A11 (gene 1579); assay: LTEA_HepaRG_CYP4A11: Life Technologies and Expression Analysis (LTEA) Assay for CYP4A11 using HepaRG (AID 2283486)
# In short: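 Human hepatic HepaRG cultures receive duplicate 48 h exposures across a concentration-response series topping at 100 uM. Expression changes in CYP4A11 are measured by qRT-PCR relative to DMSO controls.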
# [14] = read-out: DNA damage-inducible transcript 3 (DDIT3), DDIT3 (gene 1649); assay: LTEA_HepaRG_DDIT3: Life Technologies and Expression Analysis (LTEA) Assay for DNA damage-inducible transcript 3 (DDIT3) using HepaRG (AID 2283488)
# In short: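 DDIT3 transcript was quantified by qRT-PCR with ACTB/GAPDH/POLR2A normalization after 48 h chemical treatment of differentiated HepaRG cells in 0.5% DMSO. Dosing was eight-point, half-log, top 100 uM, duplicate wells. Curves fitted bidirectionally versus DMSO.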
# [15] = read-out: Pro-epidermal growth factor (Homo sapiens) (UniProt P01133); assay: LTEA_HepaRG_EGF: Life Technologies and Expression Analysis (LTEA) Assay for Epidermal growth factor (EGF) using HepaRG (AID 2283489)
# In short: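 Concentration-response mRNA assay: HepaRG cells dosed 48 h (max 100 uM, 0.5% DMSO), EGF measured by qRT-PCR and normalized to ACTB/GAPDH/POLR2A.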
# [16] = read-out: Early growth response protein 1 (EGR1) transcription factor, EGR1 (gene 1958); assay: LTEA_HepaRG_EGR1: Life Technologies and Expression Analysis (LTEA) Assay for Early growth response protein 1 (EGR1) transcription factor using HepaRG (AID 2283490)
# In short: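 EGR1 transcript levels quantified by qRT-PCR (Fluidigm arrays) against three housekeeping genes after 48 h chemical exposure of HepaRG cells. Eight-point half-log series topping at 100 uM, 0.5% DMSO vehicle, analyzed for gain or loss.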
# [17] = read-out: Ezrin (EZR), EZR (gene 7430); assay: LTEA_HepaRG_EZR: Life Technologies and Expression Analysis (LTEA) Assay for Ezrin (EZR) using HepaRG (AID 2283491)
# In short: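 Read-out is EZR transcript level by qRT-PCR, normalized to three housekeeping genes and fitted bidirectionally against the DMSO control. Human HepaRG cells received test chemicals for 48 h at eight half-log concentrations up to 100 uM in 0.5% DMSO.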
# [18] = read-out: Cytochrome P450 3A4 (Homo sapiens) (UniProt P08684); assay: LTEA_HepaRG_CYP3A4: Life Technologies and Expression Analysis (LTEA) Assay for CYP3A4 using HepaRG (AID 2283487)
# In short: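 HepaRG, 48 h exposure, 8-pt CRC from 100 uM (half-log), 0.5% DMSO, duplicates; serum-free induction medium. Readout: CYP3A4 mRNA, qRT-PCR, ACTB/GAPDH/POLR2A normalization. Bidirectional fit vs DMSO.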
# [19] = read-out: Cytochrome P450 3A7 (Homo sapiens) (UniProt P24462); assay: LTEA_HepaRG_CYP3A7: Life Technologies and Expression Analysis (LTEA) Assay for CYP3A7 using HepaRG (AID 2283492)
# In short: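 qRT-PCR of CYP3A7 in HepaRG lysates after 48 h treatment; concentration-response (8 points, max 100 uM) analysed bidirectionally relative to 0.5% DMSO controls.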
# [20] = read-out: Cytochrome P450 (CYP1A2), CYP1A2 (gene 1544); assay: LTEA_HepaRG_CYP1A2: Life Technologies and Expression Analysis (LTEA) Assay for Cytochrome P450 (CYP1A2) using HepaRG (AID 2283479)
# In short: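 In duplicate wells, HepaRG cultures maintained in 0.5% DMSO were treated 48 h across an 8-point, half-log series topping at 100 uM; phenobarbital (1 mM) served as induction control. Expression was read by qRT-PCR.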
# Sequence of Cytochrome P450 3A4 (Homo sapiens) (P08684 whole entry, looked up): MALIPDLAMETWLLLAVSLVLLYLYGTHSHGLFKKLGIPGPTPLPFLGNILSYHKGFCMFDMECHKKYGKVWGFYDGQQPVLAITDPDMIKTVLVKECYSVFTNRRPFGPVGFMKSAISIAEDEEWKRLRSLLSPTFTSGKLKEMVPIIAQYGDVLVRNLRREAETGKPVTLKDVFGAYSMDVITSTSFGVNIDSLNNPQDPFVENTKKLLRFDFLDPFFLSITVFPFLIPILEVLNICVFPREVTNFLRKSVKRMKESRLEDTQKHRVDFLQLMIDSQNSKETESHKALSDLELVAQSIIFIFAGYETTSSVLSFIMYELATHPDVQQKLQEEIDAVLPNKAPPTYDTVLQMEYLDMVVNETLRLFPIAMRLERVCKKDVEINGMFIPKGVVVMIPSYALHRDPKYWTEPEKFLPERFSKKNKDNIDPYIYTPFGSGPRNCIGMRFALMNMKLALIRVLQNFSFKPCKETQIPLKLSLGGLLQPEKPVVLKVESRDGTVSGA
# Sequence of Cytochrome P450 3A7 (Homo sapiens) (P24462 whole entry, looked up): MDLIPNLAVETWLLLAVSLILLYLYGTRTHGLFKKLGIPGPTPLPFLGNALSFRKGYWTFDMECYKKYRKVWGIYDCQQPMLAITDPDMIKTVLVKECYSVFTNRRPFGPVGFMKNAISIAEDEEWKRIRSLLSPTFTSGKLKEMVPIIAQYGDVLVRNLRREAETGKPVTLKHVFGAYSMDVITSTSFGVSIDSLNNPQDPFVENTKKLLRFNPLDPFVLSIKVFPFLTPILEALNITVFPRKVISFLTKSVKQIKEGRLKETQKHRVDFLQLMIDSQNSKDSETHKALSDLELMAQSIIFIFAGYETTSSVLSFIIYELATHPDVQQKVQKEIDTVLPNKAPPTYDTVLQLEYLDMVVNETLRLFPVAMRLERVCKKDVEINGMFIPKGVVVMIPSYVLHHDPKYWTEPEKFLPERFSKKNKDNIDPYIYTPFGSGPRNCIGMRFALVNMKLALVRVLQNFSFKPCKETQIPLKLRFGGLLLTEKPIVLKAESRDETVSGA
# Sequence of Cytochrome P450 2C19 (Homo sapiens) (P33261 whole entry, looked up): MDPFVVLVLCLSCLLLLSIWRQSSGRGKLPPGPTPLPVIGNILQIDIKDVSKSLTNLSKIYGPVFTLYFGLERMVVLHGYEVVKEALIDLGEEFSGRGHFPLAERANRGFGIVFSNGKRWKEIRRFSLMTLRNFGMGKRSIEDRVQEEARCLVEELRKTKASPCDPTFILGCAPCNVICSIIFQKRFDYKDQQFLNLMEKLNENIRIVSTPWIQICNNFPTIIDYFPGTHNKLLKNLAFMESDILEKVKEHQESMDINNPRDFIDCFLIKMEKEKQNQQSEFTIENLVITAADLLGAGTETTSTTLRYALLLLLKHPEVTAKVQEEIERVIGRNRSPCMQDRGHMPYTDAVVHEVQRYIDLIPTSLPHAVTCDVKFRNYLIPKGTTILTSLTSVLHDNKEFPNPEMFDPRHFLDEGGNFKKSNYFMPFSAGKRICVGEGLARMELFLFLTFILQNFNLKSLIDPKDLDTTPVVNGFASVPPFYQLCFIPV
# Sequence of Apoptosis regulator Bcl-2 (Homo sapiens) (P10415 whole entry, looked up): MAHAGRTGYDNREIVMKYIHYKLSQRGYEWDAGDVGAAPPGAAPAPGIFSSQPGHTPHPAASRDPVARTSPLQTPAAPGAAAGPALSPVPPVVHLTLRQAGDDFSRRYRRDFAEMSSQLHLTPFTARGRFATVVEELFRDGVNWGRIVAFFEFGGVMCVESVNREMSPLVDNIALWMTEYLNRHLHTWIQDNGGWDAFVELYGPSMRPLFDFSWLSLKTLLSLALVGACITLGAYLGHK
# Sequence of Caspase-3 (Homo sapiens) (P42574 whole entry, looked up): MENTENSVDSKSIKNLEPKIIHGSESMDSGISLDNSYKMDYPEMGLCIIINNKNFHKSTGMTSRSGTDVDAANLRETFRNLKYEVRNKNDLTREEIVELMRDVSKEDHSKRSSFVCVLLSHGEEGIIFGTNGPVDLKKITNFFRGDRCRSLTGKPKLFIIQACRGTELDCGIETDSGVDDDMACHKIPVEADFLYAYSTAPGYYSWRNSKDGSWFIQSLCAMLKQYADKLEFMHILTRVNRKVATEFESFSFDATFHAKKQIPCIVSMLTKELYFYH
smiles,measurement,setting,value
Cn1cc[nH]c1=S,outcome,[1],inactive
same,outcome,[2],inactive
same,outcome,[3],inactive
same,outcome,[4],inactive
same,outcome,[5],inactive
same,outcome,[6],inactive
same,outcome,[7],inactive
same,outcome,[8],inactive
same,outcome,[9],inactive
same,outcome,[10],inactive
same,outcome,[11],inactive
same,outcome,[12],inactive
same,outcome,[13],inactive
same,outcome,[14],inactive
same,outcome,[15],inactive
same,outcome,[16],inactive
same,outcome,[17],inactive
CCN(CC)C(=S)SSC(=S)N(CC)CC,outcome,[1],inactive
same,outcome,[2],inactive
same,outcome,[3],inactive
same,outcome,[4],inactive
same,outcome,[5],inactive
same,outcome,[6],inactive
same,outcome,[7],inactive
same,AC50,[8],16.8 µM (active)
same,outcome,[9],inactive
same,outcome,[10],inactive
same,outcome,[11],inactive
same,outcome,[12],inactive
same,outcome,[13],inactive
same,outcome,[18],inactive
same,outcome,[14],inactive
same,outcome,[15],inactive
same,outcome,[16],inactive
same,outcome,[17],inactive
same,outcome,[19],inactive
C[C@]12C=CC(=O)C=C1CC[C@H]1[C@@H]3C[C@@H](O)[C@](O)(C(=O)CO)[C@@]3(C)C[C@H](O)[C@@]12F,outcome,[1],inactive
same,outcome,[2],inactive
same,outcome,[4],inactive
same,outcome,[5],inactive
same,outcome,[6],inactive
same,AC50,[20],50 µM (active)
same,outcome,[7],inactive
same,outcome,[8],inactive
same,outcome,[10],inactive
same,outcome,[11],inactive
same,outcome,[12],inactive
same,outcome,[13],inactive
same,outcome,[18],inactive
same,outcome,[14],inactive
same,outcome,[16],inactive
same,outcome,[17],inactive
same,outcome,[19],inactive
c1ccc2c(c1)-c1cccc3c1c-2cc1ccccc13,AC50,[1],12.5 µM (active)
same,AC50,[2],13.4 µM (active)
same,AC50,[3],6 µM (active)
same,outcome,[4],inactive
same,AC50,[5],13.5 µM (active)
same,outcome,[6],inactive
same,AC50,[20],1.13 µM (active)
same,outcome,[8],inactive
same,AC50,[9],17.2 µM (active)
same,AC50,[10],17.3 µM (active)
same,AC50,[11],18.1 µM (active)
same,AC50,[12],14.7 µM (active)
same,AC50,[13],26.1 µM (active)
same,AC50,[18],7.02 µM (active)
same,AC50,[14],7.35 µM (active)
same,outcome,[15],inactive
same,AC50,[16],0.404 µM (active)
same,AC50,[19],13 µM (active)
CCCCCOC(C)=O,outcome,[1],inactive
same,outcome,[3],inactive
same,outcome,[4],inactive
same,outcome,[5],inactive
same,outcome,[6],inactive
same,outcome,[20],inactive
same,outcome,[7],inactive
same,outcome,[8],inactive
same,outcome,[9],inactive
same,outcome,[10],inactive
same,outcome,[11],inactive
same,outcome,[12],inactive
same,outcome,[13],inactive
same,outcome,[18],inactive
same,outcome,[14],inactive
same,outcome,[15],inactive
same,outcome,[16],inactive
same,outcome,[17],inactive
same,outcome,[19],inactive
c1ccc(C(O[C@@H]2CCCN(CCc3ccc4c(c3)OCO4)C2)c2ccccc2)cc1,outcome,[1],inactive
same,outcome,[2],inactive
same,AC50,[4],91 µM (active)
same,AC50,[5],76.7 µM (active)
same,outcome,[6],inactive
same,AC50,[7],78.6 µM (active)
same,AC50,[8],72 µM (active)
same,AC50,[9],79 µM (active)
same,AC50,[10],77.1 µM (active)
same,AC50,[11],85.2 µM (active)
same,AC50,[12],50 µM (active)
same,AC50,[13],59.7 µM (active)
same,AC50,[14],63.6 µM (active)
same,outcome,[15],inactive
same,AC50,[16],84.1 µM (active)
same,outcome,[17],inactive
NC(=O)N(O)[C@@H]1COc2cc(OCc3ccccc3)ccc21,outcome,[1],inactive
same,outcome,[2],inactive
same,outcome,[3],inactive
same,outcome,[4],inactive
same,outcome,[5],inactive
same,outcome,[6],inactive
same,outcome,[7],inactive
same,AC50,[8],16.2 µM (active)
same,outcome,[9],inactive
same,outcome,[10],inactive
same,outcome,[11],inactive
same,AC50,[12],50 µM (active)
same,outcome,[13],inactive
same,outcome,[18],inactive
same,outcome,[14],inactive
same,outcome,[15],inactive
same,outcome,[16],inactive
same,outcome,[17],inactive
same,outcome,[19],inactive
